{"source": "paper PMC4336329", "about": "(PLoS ONE, 2015)", "note": "The campaign covered roughly 310,000 compounds. About 14,000 (4.5%) showed an effect of 50% or more. Effects have a minus sign here. The sample holds strong results, similar compounds and a random draw of the others, so the mix is not that of the screen.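 Further: peak tail current of the secondary pulse compared with the same well before compound.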"}
{"biological_target": "human ether-à-go-go-related gene (hERG) potassium channel (human, UniProt Q12809)", "sequence (Q12809 whole entry, looked up)": "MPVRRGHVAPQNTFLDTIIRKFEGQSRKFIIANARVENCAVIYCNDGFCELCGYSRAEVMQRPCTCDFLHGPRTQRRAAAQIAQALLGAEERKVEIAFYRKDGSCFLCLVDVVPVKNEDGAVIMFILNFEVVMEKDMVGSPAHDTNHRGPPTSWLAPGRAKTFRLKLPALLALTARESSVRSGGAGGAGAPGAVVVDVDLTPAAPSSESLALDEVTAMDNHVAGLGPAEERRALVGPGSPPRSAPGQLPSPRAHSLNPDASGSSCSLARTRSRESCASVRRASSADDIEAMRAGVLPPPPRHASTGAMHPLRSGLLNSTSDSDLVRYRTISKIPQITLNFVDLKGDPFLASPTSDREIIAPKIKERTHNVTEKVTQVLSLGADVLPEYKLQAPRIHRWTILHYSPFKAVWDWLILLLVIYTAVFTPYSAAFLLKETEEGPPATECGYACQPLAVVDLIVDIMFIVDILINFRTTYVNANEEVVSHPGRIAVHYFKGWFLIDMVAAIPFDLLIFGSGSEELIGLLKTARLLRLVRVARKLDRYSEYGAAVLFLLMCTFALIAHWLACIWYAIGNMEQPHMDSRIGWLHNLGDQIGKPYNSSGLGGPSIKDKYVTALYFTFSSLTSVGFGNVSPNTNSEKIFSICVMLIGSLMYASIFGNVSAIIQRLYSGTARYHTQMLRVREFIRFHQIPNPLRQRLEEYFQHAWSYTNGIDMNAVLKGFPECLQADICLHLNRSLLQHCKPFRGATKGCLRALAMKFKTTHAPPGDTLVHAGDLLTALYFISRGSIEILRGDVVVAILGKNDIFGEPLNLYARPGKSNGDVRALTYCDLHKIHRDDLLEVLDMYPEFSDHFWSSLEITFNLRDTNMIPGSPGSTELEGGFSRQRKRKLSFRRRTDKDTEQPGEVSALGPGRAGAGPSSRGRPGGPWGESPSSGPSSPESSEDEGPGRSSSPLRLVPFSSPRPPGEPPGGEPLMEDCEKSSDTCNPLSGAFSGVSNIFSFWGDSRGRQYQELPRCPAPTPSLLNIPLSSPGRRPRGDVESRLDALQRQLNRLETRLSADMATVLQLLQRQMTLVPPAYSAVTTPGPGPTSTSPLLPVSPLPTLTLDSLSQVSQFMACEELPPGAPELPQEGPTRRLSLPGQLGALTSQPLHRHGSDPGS", "assay": "primary screen, population patch clamp on CHO cells stably expressing hERG; higher = less effect of the substance", "units": {"hERG current change (%, negative = inhibition) at 10uM": "%"}}
{"smiles": "CCN1C(=O)c2cccc3c(S(=O)(=O)N4CCCC4C(=O)O)ccc1c23", "note": "(centres unmarked)", "hERG current change (%, negative = inhibition) at 10uM": 13}
{"smiles": "CC(/C=N/NC(=O)c1ccc(Br)cc1)=C\\c1ccccc1", "hERG current change (%, negative = inhibition) at 10uM": -3.38}
{"smiles": "Cc1ccc(-n2nc(C)c3c(C)c(CCC(=O)NCc4ccccc4)c(C)nc32)cc1", "hERG current change (%, negative = inhibition) at 10uM": 10.5}
{"smiles": "Cl.NCC(O)(c1ccc(Cl)cc1)c1ccc(Cl)cc1", "hERG current change (%, negative = inhibition) at 10uM": -5.47}
{"smiles": "Cn1cnc2cc(NCc3ccc(Cl)cc3)ccc21", "hERG current change (%, negative = inhibition) at 10uM": -18.3}
{"smiles": "COc1ccc(C)cc1S(=O)(=O)NCCc1ccccc1", "hERG current change (%, negative = inhibition) at 10uM": -28.3}
{"smiles": "CCCN1CCN(C(=O)c2cccc3c2C(=O)N(CCOC)C3)CC1", "hERG current change (%, negative = inhibition) at 10uM": 13}
{"smiles": "CNC(=O)COC(=O)CCC(=O)c1ccc(Cl)cc1", "hERG current change (%, negative = inhibition) at 10uM": 7.45}
{"smiles": "COc1cccc(CN(C)CC2CCCN(CCc3ccc(Cl)cc3)C2)c1OC", "note": "(centres unmarked)", "hERG current change (%, negative = inhibition) at 10uM": -74.5}
{"smiles": "CC(C)(C)c1ccc(C(=O)N2CCC(C(=O)NCC3CCCO3)CC2)cc1", "note": "(centres unmarked)", "hERG current change (%, negative = inhibition) at 10uM": -23.6}
{"smiles": "O=C(Nc1nccs1)C1CCCCN1S(=O)(=O)c1ccccc1", "note": "(centres unmarked)", "hERG current change (%, negative = inhibition) at 10uM": 4.8}
{"smiles": "C=CCNC(=O)c1onc(CSc2ccc(F)cc2)c1C(=O)NCCOC", "hERG current change (%, negative = inhibition) at 10uM": -43}
{"smiles": "O=C(NCc1ccccc1)/C(=C\\c1ccc([N+](=O)[O-])cc1)NC(=O)c1ccco1", "hERG current change (%, negative = inhibition) at 10uM": -60.9}
{"smiles": "CCN(c1ccccc1)S(=O)(=O)c1cc(NC(=O)Nc2ccccc2C#N)ccc1Cl", "hERG current change (%, negative = inhibition) at 10uM": -34.2}
{"smiles": "Cc1cc(/C=N/NC(=O)c2nn(C)cc2Cl)c(C)n1-c1cccc(Br)c1", "hERG current change (%, negative = inhibition) at 10uM": 8.09}
{"smiles": "CCOc1ccc(NC(=O)N2C[C@H]3C[C@@H](C2)c2cccc(=O)n2C3)cc1", "hERG current change (%, negative = inhibition) at 10uM": 8.54}
{"smiles": "O=C(NCCO)c1ccc2[nH]c3c(c2c1)CCCC3", "hERG current change (%, negative = inhibition) at 10uM": -0.0914}
{"smiles": "O=C(O)[C@H]1CCCC[C@H]1C(=O)Nc1ccc(Nc2ccccc2)cc1", "hERG current change (%, negative = inhibition) at 10uM": 4.15}
{"smiles": "O=C(c1ccccc1OCc1ccccc1Br)N1CCN(c2ncccn2)CC1", "hERG current change (%, negative = inhibition) at 10uM": -37.2}
{"smiles": "CC1CC(C)CN(C(=O)COC(=O)c2ccc3c(c2)C(=O)N(Cc2ccco2)C3=O)C1", "note": "(centres unmarked)", "hERG current change (%, negative = inhibition) at 10uM": -68.7}
{"smiles": "COc1ccc(S(=O)(=O)N2CCCN(CC(=O)Nc3ccccc3F)CC2)cc1", "hERG current change (%, negative = inhibition) at 10uM": -55.7}
{"smiles": "O=[N+]([O-])c1ccc(CN2CCC(Cc3ccccc3)CC2)cc1", "hERG current change (%, negative = inhibition) at 10uM": -55.1}
{"smiles": "Cc1cccc(NC(=O)CN2CCN(C(=O)CNC(=O)Cc3cccc4ccccc34)CC2)c1C", "hERG current change (%, negative = inhibition) at 10uM": -57.4}
{"smiles": "O=C(c1ccc([N+](=O)[O-])cc1)N1CCSC1c1ccccc1Cl", "note": "(centres unmarked)", "hERG current change (%, negative = inhibition) at 10uM": 7.77}
{"smiles": "CCN(CC(=O)NCc1cccs1)C(=O)c1ccc(NS(=O)(=O)c2cccc([N+](=O)[O-])c2)cc1", "hERG current change (%, negative = inhibition) at 10uM": -19.7}
{"smiles": "COc1cc(/C=N\\NC(=O)c2ccc(Cn3cc(Br)c([N+](=O)[O-])n3)o2)cc(OC)c1O", "hERG current change (%, negative = inhibition) at 10uM": -11.9}
{"smiles": "COc1ccc(CCC(=O)NC2CCCN(Cc3ccc(Cl)cc3)C2)cc1OC", "note": "(centres unmarked)", "hERG current change (%, negative = inhibition) at 10uM": -48.2}
{"smiles": "COCC1CCN(C(=O)c2cc(COc3ccc4c(c3)CCCC4)on2)C1", "note": "(centres unmarked)", "hERG current change (%, negative = inhibition) at 10uM": -24.9}
{"smiles": "O=C(NCCCN1CCN(c2ccccc2F)CC1)Nc1ccc(F)cc1", "hERG current change (%, negative = inhibition) at 10uM": -66.3}
{"smiles": "COc1ccc(C(=O)CCN2CCC(C)CC2)cc1.Cl", "hERG current change (%, negative = inhibition) at 10uM": -30}
{"smiles": "O=C(C[n+]1ccccc1)N1CCCc2ccccc21.[Cl-]", "hERG current change (%, negative = inhibition) at 10uM": 18.3}
{"smiles": "Clc1ccc(C2[C@H]3CN(CC4CCCCC4)[C@H](c4ccccc4)C34CC2(c2cccnc2)C4)cn1", "note": "(some centres unmarked)", "hERG current change (%, negative = inhibition) at 10uM": -26.1}
{"smiles": "Cc1ccc(-c2cc(-c3ccc(C)cc3)[n+](C)o2)cc1.[O-][Cl+3]([O-])([O-])[O-]", "hERG current change (%, negative = inhibition) at 10uM": -68.4}
{"smiles": "Fc1ccccc1N1CCN(Cc2nc(-c3ccccc3)no2)CC1", "hERG current change (%, negative = inhibition) at 10uM": -6.65}
{"smiles": "CCn1c(SCC(=O)N2CCCCC2C)nc2ccsc2c1=O", "note": "(centres unmarked)", "hERG current change (%, negative = inhibition) at 10uM": -11.5}
{"smiles": "CCOc1ccccc1NC(=O)COC(=O)CC(NC(N)=O)c1ccc(Cl)cc1", "note": "(centres unmarked)", "hERG current change (%, negative = inhibition) at 10uM": -68.4}
{"smiles": "Cc1ccc(-c2nnc3c4ccccc4c(C)nn23)cc1S(=O)(=O)N1CCN(C)CC1", "hERG current change (%, negative = inhibition) at 10uM": -6.7}
{"smiles": "Brc1ccc2c(c1)C(C1=NCCN1)c1ccccc1CS2.O=C(O)/C=C\\C(=O)O", "note": "(centres unmarked)", "hERG current change (%, negative = inhibition) at 10uM": -20.3}
{"smiles": "COc1nc(-c2ccc(Cl)cc2Cl)nc2ccccc12", "hERG current change (%, negative = inhibition) at 10uM": 6.59}
{"smiles": "CCOc1ccccc1NC(=O)CSc1nnc2ccc(-c3cccnc3)nn12", "hERG current change (%, negative = inhibition) at 10uM": -25.8}
{"smiles": "Cc1nnc(SCC(=O)N/N=C/c2ccc(-c3ccc(C)c(Cl)c3)o2)s1", "hERG current change (%, negative = inhibition) at 10uM": -1.51}
{"smiles": "O=C(CSc1ccc2nnc(-c3cccnc3)n2n1)Nc1ccccc1C(F)(F)F", "hERG current change (%, negative = inhibition) at 10uM": -33.3}
{"smiles": "COc1cc(NC(=O)c2ccc(C)cc2)ccc1NC(=O)c1cc2ccccc2o1", "hERG current change (%, negative = inhibition) at 10uM": 15.2}
{"smiles": "O=C(NCc1ccc(Cl)cc1)c1ccc(CS(=O)Cc2cccc(Cl)c2)o1", "note": "(centres unmarked)", "hERG current change (%, negative = inhibition) at 10uM": -53.5}
{"smiles": "O=C(Cc1ccc([N+](=O)[O-])cc1)N/N=C/c1ccc([N+](=O)[O-])o1", "hERG current change (%, negative = inhibition) at 10uM": -64.7}
{"smiles": "OC[C@H]1O[C@@H](n2cnc3c(NC4CCCC4)ncnc32)[C@H](O)[C@@H]1O", "hERG current change (%, negative = inhibition) at 10uM": 10.4}
{"smiles": "CN1CCc2c(sc3nc(SCC(=O)NCc4ccco4)n(-c4ccccc4)c(=O)c23)C1", "hERG current change (%, negative = inhibition) at 10uM": -10.6}
{"smiles": "OCC[C@H]1C[C@H](O)[C@@H](O)[C@]2(OCCc3ccccc32)O1", "hERG current change (%, negative = inhibition) at 10uM": 2.59}
{"smiles": "Cl.OC(CNC1CCCC1)COc1c(F)cc(Br)cc1F", "note": "(centres unmarked)", "hERG current change (%, negative = inhibition) at 10uM": -27.3}
{"smiles": "CCN(CC)CCN(C(=O)C1=COCCO1)c1nc2c(OC)ccc(OC)c2s1.Cl", "hERG current change (%, negative = inhibition) at 10uM": -78.3}
{"smiles": "COc1ccc(CCNC(=O)CSc2nnc3ccc(-c4ccccn4)nn23)cc1", "hERG current change (%, negative = inhibition) at 10uM": -51.6}
{"smiles": "Cc1ccccc1-c1nc(CN2CCC(C(=O)NCCN3CCOCC3)CC2)c(C)o1", "hERG current change (%, negative = inhibition) at 10uM": -11.4}
{"smiles": "O=C(Nc1ccc(F)c(Cl)c1)C1CCCC1", "hERG current change (%, negative = inhibition) at 10uM": 25.2}
{"smiles": "CCn1c(NCc2ccc3c(c2)OCO3)nc2ccccc21", "hERG current change (%, negative = inhibition) at 10uM": -38.5}
{"smiles": "COCCn1nnnc1C(c1ccccc1OC)N1CCN(C(=O)c2ccco2)CC1", "note": "(centres unmarked)", "hERG current change (%, negative = inhibition) at 10uM": -16.1}
{"smiles": "CCc1ccc(NC(=O)C(=O)NCC(O)c2ccccc2)cc1", "note": "(centres unmarked)", "hERG current change (%, negative = inhibition) at 10uM": 8.25}
